Source: PubChem BioAssay (National Center for Advancing Translational Sciences (NCATS))
Shown are actives, neighbours in structure and some others; about 3.6% of the full set was active somewhere.
FUS suppressor = FUS proteinopathy suppression in yeast; S. cerevisiae FUS-expressing, growth rescue, OD600, 24 h; Potency, µM (titrated, usually from 76.6 µM), most hits filed as activators; AID 1347120; actives 0.24% (n = 390,000);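 further: plate controls were DMSO vehicle for no effect and reference control for full effect; nearly all actives have a fitted effect of over 55% in size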
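Yeast expressing FUS under galactose induction, OD 0.005 in 2% galactose medium; compounds in a dilution series, 24 h at 30C. Growth rescue by absorbance at 600 nm; CP55940 positive control, DMSO negative.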
TDP43 rescue = rescues yeast growth from TDP-43 toxicity. actives 1.8% (n = 410,000). TDP-43 expressing yeast growth rescue, BacTiter-Glo, 24 h. Potency, µM (highest dose often 46.1 µM), for inactives: at the top dose growth rescue (activation), hits mostly activators; further: % of control where 0% means no effect; nearly all actives have a fitted effect of over 50% in size
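Yeast expressing TDP-43 (pregrown in raffinose, seeded at OD600=0.02 in galactose medium) exposed to compounds 24 hr at 30 deg C. Growth read by BacTiter-Glo luminescence; rescue of toxicity appears as increased signal.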
MmCpn inh = inhibitors of Methanococcus maripaludis chaperonin TRiC (MmCpn); Potency, µM (top dose mostly 76.9 µM), without a hit: at the top dose activity, negative = inhibition, hits mostly inhibitors; actives 0.031% (n = 330,000); purified Mm-Cpn ATPase, ADP Transcreener TR-FRET; further: on the % scale 0 is the no-effect control and ±100 the full control effect; nearly all actives have a fitted effect of over 80% in size
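ATPase turnover read by TR-FRET ADP competition (Eu cryptate antibody/ADP-d2, 665/590 nm): 10uM ATP final, 25nM Mm-CPN final, 30 min 37degC after 10-min compound preincubation, pH 7.4 Tris/KCl/MgCl2/DTT buffer.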
ClpP mod = qHTS Assay for Activators of ClpP | ATP-dependent Clp protease proteolytic subunit (Bacillus subtilis (strain 168)), P80244 | purified B. subtilis ClpP, FRET peptide cleavage, 20 min | Potency, µM (titrated, usually from 57.5 µM), for inactives: at the highest dose activity change, negative = active | actives 1.9% (n = 340,000); active means well fitted falling curve with a large enough effect; inconclusive means small, poorly fitted or top-dose-only effect; inactive means no such curve, though single readings can be large or run the other way; further: the source files actives as falling curves though it sought activators and does not explain the sign; nearly all actives have a fitted effect of over 65% in size
Target sequence (P80244 whole entry, looked up): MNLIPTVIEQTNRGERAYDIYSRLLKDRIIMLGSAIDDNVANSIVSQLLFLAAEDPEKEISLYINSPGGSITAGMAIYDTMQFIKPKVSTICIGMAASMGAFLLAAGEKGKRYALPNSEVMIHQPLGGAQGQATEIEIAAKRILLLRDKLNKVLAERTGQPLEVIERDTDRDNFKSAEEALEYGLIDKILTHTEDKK
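FRET quenching reversal measured ClpP activation: 10 microg/mL B. subtilis ClpP at pH 8 with the FRET-FV decapeptide, read at 430 nm after 320 nm excitation. The 20-min minus 0-min signal was scaled between DMSO/no-enzyme wells and ADEP (5.8 microM final).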
Abeta rescue = compounds reversing amyloid beta toxicity in yeast | yeast expressing A-beta42, growth rescue, OD600, 48 h; response scale: 0% DMSO, 100% iron-clioquinol control | Potency, µM (highest dose often 46.1 µM), most hits filed as activators | actives 0.063% (n = 410,000) | AID 1347071; further: nearly all actives have a fitted effect of over 55% in size
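Yeast A-beta toxicity model in growth medium with pinned compounds, 48 h at 30 C; growth read as absorbance at 600 nm. Normalized to FeCl3/clioquinol equimolar mix (positive) and DMSO (negative).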
aSyn rescue = alpha-synuclein toxicity inhibition in yeast; Yeast expressing alpha-synuclein, growth rescue, BacTiter-Glo, 24 h; Potency, µM (highest dose often 46.1 µM), for inactives: at the top dose growth rescue (activation), hits mostly activators; actives 0.14% (n = 370,000); AID 652106; further: % of control where 0% means no effect; nearly all actives have a fitted effect of over 65% in size
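Galactose-induced alpha-syn yeast (OD600=0.02, raffinose-pregrown) + pinned cpd, 24 hr, 30 deg C; growth by BacTiter-Glo luminescence. Growth restoration scores as activation.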
* marks the source's active call; other numbers are inactive results; i = inactive; ? = inconclusive; . = no result given. Unless noted, the call rests on the fitted dose curve; in most records, active means well fitted curve in the direction sought with a large enough effect; inconclusive means small, poorly fitted or top-dose-only effect, or another doubt; inactive means no such curve, though single readings can be large; an effect the other way counts as inactive or inconclusive. Potency means the concentration at half of the fitted maximal effect.

SMILES	FUS suppressor	TDP43 rescue	MmCpn inh	ClpP mod	Abeta rescue	aSyn rescue
CCOC(=O)COc1c(-c2ccc(OC)cc2)oc2ccccc2c1=O	i	-6%	-3%	32µM*	i	22%
COc1ccc(/C=C/c2ccccn2)cc1	.	.	.	1%	.	.
O=C(CSC1CC(=O)N(CCc2ccccc2)C1=O)Nc1cccc(Cl)c1 (stereo not drawn)	i	18µM*	1%	-5%	i	13%
CN(C(=O)C1Cc2c(-c3ccccc3Oc3ccccc3)ccnc2O1)c1ccccc1 (stereo not drawn)	?	?	.	-7%	i	0%
O=C(COc1ccccc1)N1CCN(c2ccc([N+](=O)[O-])c(N3CCCCC3)c2)CC1	i	?	1%	0%	i	1%
COc1cc(NC(=O)CSc2nc(=O)n(CCN3CCOCC3)c3c2CCC3)cc(OC)c1	i	-22%	0%	-2%	i	-11%
CCCCOc1ccccc1NC(=O)Cn1c(-c2cncs2)nc2ccccc21	i	2%	.	-14%	i	.
COc1ccc(NC(=O)CSCC(=O)Nc2ccc(S(=O)(=O)N3CCCCC3)cc2)cc1	i	7%	0%	-3%	i	2%
CCCCC(CC)Cn1c(N)c(C#N)c2nc3ccccc3nc21 (stereo not drawn)	i	-4%	-4%	32µM*	i	-10%
Cc1ccc(C2=CC(c3ccc(C)cc3)n3ncnc3N2)cc1 (stereo not drawn)	i	16µM*	.	4%	?	?
Fc1cc(Br)ccc1NC(=S)Nc1ccccc1	.	?	-10%	28µM*	i	-8%
COC(=O)Nc1ccc(S(=O)(=O)N2CCC(C(=O)N(C)C3CCCCC3)CC2)cc1	?	?	-2%	13µM*	i	1%
O=C1OC(/C(=C\Nc2ccc(F)cc2F)[N+](=O)[O-])c2ccccc21 (stereo not drawn)	i	?	2%	.	i	18µM*
CCc1nc(SCC(=O)N2CCc3cc(OC)c(OC)cc3C2)c(C#N)cc1C	i	0%	.	32µM*	i	7%
C=CCn1c(SCC(=O)Nc2ccc(-c3nc4ccc(C)cc4s3)cc2)nnc1-c1ccccc1	.	23%	-3%	16µM*	i	-10%
CCSc1nc(-c2ccc(OC)cc2)cc(-c2ccccc2)c1C#N	i	-21%	?	28µM*	i	14%
N#Cc1c(NC(=O)CSc2nc(-c3ccccc3)cc(C(F)(F)F)n2)sc2c1CCC2	.	-17%	1%	25µM*	i	-1%
Nc1[nH]c2cc(Cl)ccc2c1C(=O)N1CCOCC1	i	.	.	.	.	.
Cc1ccccc1CSCC(=O)N1CCN(c2ccccc2)CC1	.	24%	3%	-1%	i	5%
O=C(CSc1nnc(-c2ccco2)n1-c1ccc(Cl)cc1)Nc1ccc(S(=O)(=O)Nc2nccs2)cc1	25µM*	.	.	.	.	.
CN1CCc2c(sc3c2C(=O)NC(c2ccccn2)N3)C1 (stereo not drawn)	i	3%	-4%	16µM*	i	-15%
Cc1ccccc1OCCC(=O)Nc1cccc(S(=O)(=O)Nc2ccccc2Cl)c1	.	-8%	0%	14µM*	i	4%
CCOc1ccc(CN2CCNC(=O)C2CC(=O)NCCN2CCOC2=O)cc1 (stereo not drawn)	i	-3%	-22%	28µM*	i	-1%
C=C(c1ccccc1O)n1ccnc1	i	10%	-3%	13µM*	i	3%
COc1ccccc1C(=O)Nc1c(C(=O)N(C)c2ccccc2)sc2nc(C)cc(C)c12	i	19%	.	0%	?	.
